Test results taken from PubChem BioAssay (NCATS).
Records with an inconclusive call do not appear. Activity calls are given as the source filed them. Unless noted, calls come from the whole dose curve; as a rule, active = well fitted curve in the direction sought with a large enough effect; inconclusive = small, poorly fitted or top-dose-only effect, or another doubt; inactive = no such curve, though single readings can be large; an effect the other way counts as inactive or inconclusive.

How the values were obtained:
[1] = biological target: Luciferin 4-monooxygenase (Photinus pyralis) (UniProt P08659); experiment: Firefly luciferase counterscreen qHTS: Assay Interference Panel against the NCATS CANVASS Library (AID 1347363); note: potency is the fitted concentration of half-maximal effect; for activity change, negative = inhibition: 0% is about no effect
Chain of Luciferin 4-monooxygenase (Photinus pyralis) (P08659 whole entry, looked up): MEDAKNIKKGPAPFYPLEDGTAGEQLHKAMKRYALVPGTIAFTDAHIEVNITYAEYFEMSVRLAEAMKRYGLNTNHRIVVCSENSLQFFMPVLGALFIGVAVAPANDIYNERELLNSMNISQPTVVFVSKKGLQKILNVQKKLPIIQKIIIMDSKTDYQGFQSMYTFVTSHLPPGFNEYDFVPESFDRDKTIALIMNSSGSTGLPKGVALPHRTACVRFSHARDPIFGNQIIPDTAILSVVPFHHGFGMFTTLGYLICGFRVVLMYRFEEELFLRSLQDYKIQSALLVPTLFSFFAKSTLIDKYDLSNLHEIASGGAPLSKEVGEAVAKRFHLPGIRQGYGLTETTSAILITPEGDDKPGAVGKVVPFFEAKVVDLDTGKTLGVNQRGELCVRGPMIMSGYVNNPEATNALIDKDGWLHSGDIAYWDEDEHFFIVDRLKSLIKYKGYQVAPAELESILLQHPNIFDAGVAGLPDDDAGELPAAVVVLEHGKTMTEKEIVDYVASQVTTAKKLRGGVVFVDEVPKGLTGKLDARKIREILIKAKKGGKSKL
Outline: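 Luminescence inhibition readout: compounds (11-point qHTS) sat 15 min at room temperature with substrate mix (0.013 mM luciferin and ATP), then firefly luciferase was added and signal read 5 min later.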

[2] = G06 Cancer Cell Toxicity qHTS against the NCATS CANVASS Library (AID 1347368); note: nearly all actives have a fitted effect of over 60% in size; note: potency is the fitted concentration of half-maximal effect; for activity change, negative = cytotoxic: % is set by controls: 0 for no effect and ±100 for the full control effect
Outline: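 Quantitative HTS in G06 cells (dog glioma): 72 hr treatment, 11 concentrations, then ATP-based luminescent viability readout; bortezomib 0.1 nM–4.6 uM final as reference.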

[3] = qHTS for Hypoxia signaling pathway (HIF-1) antagonists against the NCATS CANVASS Library (AID 1347374); note: nearly all actives have a fitted effect of over 60% in size; note: potency is the fitted concentration of half-maximal effect;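 for activity change, negative = inhibition: HRE-bla ME-180 cells stimulated with cobalt chloride to stabilize HIF-1alpha; % is set by controls: 0 for no effect and ±100 for the full control effect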
Outline: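 Beta-lactamase reporter under HRE control in ME-180 cells; CoCl2 stimulus (60 uM solution as added), compounds 11-pt qHTS, 17 h 37C. CCF4 dye 2 h RT, 460/530 nm emission. CellTiter-Glo viability in same wells.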

[4] = qHTS for Antimalaria activity screened against the NCATS CANVASS Library (AID 1347380); note: nearly all actives have a fitted effect of over 40% in size; note: potency is the fitted concentration of half-maximal effect;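 for activity change, negative = inhibition: Plasmodium falciparum strain Dd2 asexual parasites grown in red blood cells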
Outline: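 Measures proliferation or cytotoxicity against Dd2 blood stages in 72 h cultures, 11-point qHTS dosing, with SYBR Green fluorescence as read-out; dihydroartemisinin titration served as control.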

[5] = qHTS for activators of Nrf2/ARE signaling pathway screened against the NCATS CANVASS Library (AID 1347391); note: nearly all actives have a fitted effect of over 60% in size; note: potency is the fitted concentration of half-maximal effect; for activation: 0% is about no effect
Outline: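 Activation of Nrf2/ARE was scored in ARE-bla HepG2 cells after 16 h compound exposure using CCF4 beta-lactamase fluorescence ratio readings.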

[6] = HPAF-II 12hr Apoptosis Induction qHTS against the NCATS CANVASS Library (AID 1347358); note: 0% is about no effect
Outline: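 Twelve-hour compound exposure of HPAF-II cells in DMEM with 10% FBS, then luminescent Caspase-Glo 3/7 detection after 15 min at room temperature; doxorubicin control.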

[7] = HEK293 12hr Apoptosis Induction qHTS against the NCATS CANVASS Library (AID 1347361); note: potency is the fitted concentration of half-maximal effect; for caspase activation: 0% is about no effect
Outline: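 500 HEK293 cells/well; cpds pin-transferred, 11-pt conc series; 12 h, 37 degrees C/5% CO2; Caspase-Glo 3/7 added, 15 min RT dark; luminescence.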

[8] = qHTS for inhibitors of Wild type Zika virus screened against the NCATS CANVASS Library (AID 1347396); note: potency is the fitted concentration of half-maximal effect
Outline: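 Using ATP-based luminescence (CellTiter Glo), this screen scores rescue of Vero 766 cells from wild-type Zika killing at 72 h post-infection. Compounds are tested in a concentration series.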

[9] = HPAF-II 18hr Apoptosis Induction qHTS against the NCATS CANVASS Library (AID 1347360); note: 0% is about no effect
Outline: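 Caspase-Glo 3/7 luminescence (DEVD substrate) after 15 min RT; HPAF-II, 500 cells/well, 18 h compound exposure at 37 degrees C, qHTS series; doxorubicin control 0.1nM - 4uM.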

[10] = qHTS Assay for Lipid Storage Modulators (AID 1519; calls by dose curve; for activity change, negative = inhibition: % is set by controls: 0 for no effect and ±100 for the full control effect); conditions: Drosophila S3 cells, BODIPY lipid droplet/cell ratio, laser cytometry, cells loaded with oleic acid
Outline: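 Cells seeded at 5,000 per well were treated with compounds over a concentration series and loaded with oleic acid (400 uM, as added). Lipid droplet fluorescence (488 nm excitation, 500-530 nm channel) was read by laser-scanning cytometry and normalized to 20 uM Triacsin C.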

CC1(C)CCC[C@]2(C)[C@@H]1CC[C@@]13C[C@@H](CC[C@H]12)C(C)(O)C3 (stereo partly specified)
inactive: Potency [1] | Potency [2] | Potency [3] | Potency [4] | Potency [5]

CC(=O)NC[C@@H]1O[C@H](CC/C=C(C)/C(C)=C/C=O)[C@H](C)C[C@H]1O
inactive: Potency [6] | Potency [7] | Potency [1] | Potency [2] | Potency [3] | Potency [4]

C[C@H]1C[C@@H]([C@@H]2CC[C@]34O[C@H](CC[C@@]35C[C@H](C)C(=O)O5)CN24)OC1=O
inactive: Potency [2] | Potency [4] | Potency [5] | Potency [8]

O=C(O)[C@@]12COC3(O)C1CCN1CC[C@H]3[C@@H]1c1c2[nH]c2ccccc12
inactive: Potency [7] | Potency [1] | Potency [2] | Potency [4] | Potency [5]

CC(C)=CCC/C(C)=C/Cc1c(O)c(CC=C(C)C)c(O)c2c(=O)c3cc(O)ccc3oc12
inactive: Potency [7] | Potency [1]
active: Potency [2] 23.5 µM | Potency [5] 2.63 µM

CO[C@@H]1[C@H](O)[C@@H](C)O[C@@H](OC[C@H]2/C=C/C=C/C(=O)C(C)C[C@H](C)C(O[C@@H]3O[C@H](C)CC4(OC(=O)O[C@@H]4C)C3O)[C@@H](C)/C=C/C(=O)OC2C)[C@@H]1OC (stereo partly specified)
inactive: Potency [9] | Potency [7] | Potency [1] | Potency [3]
active: Potency [5] 14.8 µM

COc1ccc([C@@H]2c3cc(OC)c(OC)cc3C(=O)[C@H](C)C2C)cc1OC (stereo partly specified)
inactive: caspase activation [7] 2.92% [at 9.19 µM] | activity change, negative = cytotoxic [2] 9.12% [at 9.19 µM] | activity change, negative = inhibition [3] 9.63% [at 7.64 µM] | activation [5] 4.51% [at 9.19 µM]

C=C1C(=O)C[C@H]2C[C@@H]1[C@]2(C)CCC=C(C)C
active: Potency [5] 16.6 µM
inactive: Potency [6] | Potency [9] | Potency [7] | Potency [1] | Potency [3] | Potency [8]

C[C@@H]1C[C@H]2C[C@]3(CCCCN3C)[C@@H]3C[C@H]2[C@H](C1)N(C)C3
inactive: Potency [6] | Potency [9] | Potency [7] | Potency [1]
active: Potency [2] 18.7 µM

OCc1ccc2ocnc2c1
inactive: Potency [9] | Potency [1] | Potency [2] | Potency [4] | Potency [5] | Potency [8]

C[C@@H]1C(=O)[C@]23CC[C@H]1C[C@]21O[C@H]2C(C)(C)C=CC(=O)[C@]23COC1=O
inactive: Potency [2] | Potency [4] | Potency [5] | Potency [8]

C=CC(=C)CC[C@]1(C)[C@H]2C[C@H](OC(=O)C(C)CC)C=C3[C@H](OC(C)=O)O[C@H](OC(C)=O)[C@@]32[C@H](OC)C[C@@H]1C (stereo partly specified)
active: Potency [7] 17.1 µM | Potency [2] 6.05 µM | Potency [3] 4.86 µM | Potency [4] 0.545 µM | Potency [8] 6.76 µM
inactive: Potency [1] | Potency [5]

CC(=O)O[C@@H]1C=C2C(=O)OC[C@]2(O)[C@@]2(C)CCCC(C)(C)[C@H]12
active: Potency [2] 10.5 µM | Potency [4] 0.0188 µM | Potency [8] 26.1 µM
inactive: Potency [1] | Potency [5]

COc1ccc(CCCc2cc(O)c(OC)c(O)c2)c(O)c1O
inactive: Potency [6] | Potency [9] | Potency [7] | Potency [3] | Potency [8]
active: Potency [2] 0.0148 µM

C/C=C1/CC[C@@H]2c3[nH]c4ccccc4c3CCN2C1
inactive: Potency [6] | Potency [2] | Potency [3]

O=Cc1ccc2n1C[C@@]1(C[C@H](O)[C@H](O)CO1)OC2
inactive: Potency [6] | Potency [9] | Potency [2] | Potency [3] | Potency [5]

NC(CCC(=O)NCS(=O)(=O)O)C(=O)O (stereo unspecified)
inactive: activity change, negative = inhibition ([10]; at 57.5 µM (top of the series)) 1.69%
46.4%: max response ([10]; measured here: lipid channel max response)
45.8%: max response ([10]; measured here: cell count channel max response)

C/C1=C/[C@@H](C)[C@H](O)C/C=C/CC/C=C/C(=O)O[C@@H]1[C@H](C)C(=O)/C=C/CC1CC(=O)NC(=O)C1
active: Potency [2] 14.8 µM | Potency [3] 7.47 µM | Potency [5] 2.34 µM
inactive: Potency [9] | Potency [1] | Potency [8]

C=C1C[C@@]23C=CC(=O)[C@@](C)(CCCC(C)C(=O)O)[C@@H]2C[C@@H]1CC3 (stereo partly specified)
inactive: Potency [6] | Potency [9] | Potency [3] | Potency [4] | Potency [8]
active: Potency [5] 16.6 µM

C=C1C(=O)O[C@H]2[C@H]1CC/C(CO)=C\CC[C@@]1(C)O[C@@H]21
inactive: Potency [5] | Potency [8]
active: Potency [2] 11.8 µM | Potency [3] 4.72 µM | Potency [4] 0.0084 µM

C=C(C)CC[C@H](Cc1c(O)cc(O)c2c1O[C@H](c1ccc(O)cc1O)CC2=O)C(=C)C
inactive: Potency [6] | Potency [9] | Potency [7] | Potency [2] | Potency [8]
active: Potency [4] 0.0059 µM

C=C1C[C@@]23C=CC(=O)[C@@](C)(CCC(=O)Nc4c(O)ccc(C(=O)O)c4O)C2C[C@@H]1CC3O (stereo partly specified)
inactive: Potency [6] | Potency [9] | Potency [7] | Potency [1] | Potency [2] | Potency [4] | Potency [5]

O=C1C[C@@H](c2ccc(O)c(-c3c(O)cc(O)c4c3O[C@H](c3ccc(O)cc3)CC4=O)c2)Oc2cc(O)cc(O)c21
inactive: Potency [1] | Potency [2] | Potency [8]

CN1CC[C@]2(c3cccc4c3N[C@@H]3N(C)CC[C@]43[C@@]34CCN(C)[C@@H]3Nc3ccccc34)c3ccccc3N[C@H]12
active: Potency [2] 3.72 µM | Potency [4] 1.49 µM
inactive: Potency [6] | Potency [9] | Potency [7] | Potency [5] | Potency [8]

C[C@@H](O)[C@H]1OC(=O)C=C2[C@]3(C)[C@H]4[C@H](OC(=O)[C@@]4(C)[C@@H](O)[C@H]4O[C@H]43)[C@H]3O[C@@]231
active: Potency [2] 1.48 µM | Potency [3] 1.49 µM | Potency [4] 0.594 µM
inactive: Potency [6] | Potency [7]

COc1ccc(/C=C2\COc3cc(O)ccc3C2=O)cc1
active: Potency [1] 0.485 µM | Potency [5] 8.31 µM
inactive: Potency [7] | Potency [2]

C[C@@H]1O[C@@H](O[C@@H]2[C@@H](O)[C@H](O[C@@H]3[C@@H](O)[C@@H](O)C(O[C@H]4[C@H](OC(=O)[C@]56CCC(C)(C)C[C@H]5C5=CCC7[C@@]8(C)C[C@H](O)[C@H](O[C@@H]9C[C@H](CO)[C@@H](O)[C@H](O)[C@H]9O)[C@@](C)(CO)C8[C@H](O)C[C@@]7(C)[C@]5(C)CC6)OC[C@H](O)[C@@H]4O)O[C@H]3C)OC[C@H]2O)[C@H](O)[C@H](O)[C@H]1O (stereo partly specified)
inactive: Potency [9] | Potency [1] | Potency [5]
